{"source": "PubChem BioAssay AID1852", "about": "(Sanford-Burnham Center for Chemical Genomics, 2009)", "note": "About 1,100 (44%) of roughly 2,500 compounds were called active. So high a share suggests a set chosen from earlier hits. Some of the results follow. A number with no mark means an inactive call.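 The calls were made as follows: active = inhibition above 50% at 4 µM in the single-point screen; inactive = inhibition of 50% or less.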", "data": [{"experiment": "blockers of TNF-a NF-kB luciferase induction – cell-based, HEK293T NF-kB-Luc, luminescence, selectivity assay for NOD1/NOD2 signaling inhibitor project, primary screen (AID 1852)", "settings": "TNF-a induced, 14 h, at 4 µM, stronger effect = higher value", "values": [{"smiles": "C=C1C(=O)O[C@@H]2C[C@@H](C)[C@@H]3C4OC4C(=O)[C@@]3(C)[C@@H](O)[C@H]12", "note": "(stereo not given in full)", "inhibition": "96.7% (active)"}, {"smiles": "O=c1c2ccccc2nc(/C=C/c2ccc3c(c2)OCO3)n1-c1ccccc1", "inhibition": "-34.6%"}, {"smiles": "COc1cc(OC)c(OC)cc1/C=C1/C(=O)NC(=O)N(Cc2ccccc2)C1=O", "inhibition": "29.5%"}, {"smiles": "CC(C)CCn1c(=O)c(C(=O)Nc2ccccc2S(N)(=O)=O)c(O)c2ccccc21", "inhibition": "-7.2%"}, {"smiles": "CCN1/C(=C\\C=C\\C2=[N+](CC)c3ccccc3C2(C)C)C(C)(C)c2ccccc21", "inhibition": "101% (active)"}, {"smiles": "CC1=CC(=Cc2sc3ccccc3[n+]2C)C=C(C)O1", "inhibition": "43.4%"}, {"smiles": "CCOc1ccc(-c2c(C)n(-c3ccc(OCC)cc3)c3[n+]2CCCCC3)cc1", "inhibition": "87% (active)"}, {"smiles": "CCC(C)C(NC(=O)CCCNC(=O)CCC(=O)OC1O[C@H]2OC3(C)CC[C@H]4[C@H](C)CCC(C1C)C24OO3)C(=O)O", "note": "(stereo not given in full)", "inhibition": "87.7% (active)"}, {"smiles": "CCCCCCCn1c(=O)c(C(=O)Nc2cnccn2)c(O)c2ccccc21", "inhibition": "34.9%"}, {"smiles": "O=C1NC(=O)N(Cc2ccc(F)cc2)C(=O)/C1=C\\C=C\\c1ccco1", "inhibition": "89.3% (active)"}, {"smiles": "NC(=O)c1cn(C2OC(CO)C(O)C2O)c2ncnc(N)c12", "note": "(stereo not given)", "inhibition": "99.9% (active)"}, {"smiles": "Cc1ccccc1-n1c(O)c(/C=C2/C(c3ccccc3)=Nc3ccccc32)c(=O)[nH]c1=O", "inhibition": "16.1%"}, {"smiles": "CN(C)c1ccc(-[n+]2c(-c3ccccc3)cc(-c3ccccc3)cc2-c2ccccc2)cc1", "inhibition": "94.6% (active)"}, {"smiles": "Cc1cccc(-n2c(/C=C/c3ccc([N+](=O)[O-])o3)nc3ccccc3c2=O)c1", "inhibition": "91.9% (active)"}, {"smiles": "CN1/C(=C\\C=C\\C2=[N+](C)c3ccc4ccccc4c3C2(C)C)C(C)(C)c2ccccc21", "inhibition": "87.9% (active)"}, {"smiles": "CCCCCn1c(=O)c(C(=O)Nc2cnccn2)c(O)c2ccccc21", "inhibition": "53.4% (active)"}, {"smiles": "O=C1NC(=S)N(c2ccccc2F)C(=O)/C1=C\\c1cccs1", "inhibition": "-11.1%"}, {"smiles": "C=CCN1C(=O)NC(=O)/C(=C/C=C/c2ccccc2)C1=O", "inhibition": "49.4%"}, {"smiles": "COc1cccc(N2C(=O)/C(=C/c3ccc(C)o3)C(=O)NC2=S)c1", "inhibition": "40.9%"}, {"smiles": "CN1C(=O)NC(=O)/C(=C\\C=C\\c2ccccc2[N+](=O)[O-])C1=O", "inhibition": "72.4% (active)"}, {"smiles": "CCn1nc(-c2ccccc2)nc2c(=O)n(C)c(=O)nc1-2", "inhibition": "99.1% (active)"}, {"smiles": "CC[C@@]1(O)C(=O)OCc2c1cc1n(c2=O)Cc2cc3ccccc3nc2-1", "inhibition": "98.4% (active)"}, {"smiles": "O=C(c1cc(-c2ccc(Cl)cc2)n(-c2ccc(Cl)cc2Cl)n1)N1CCOCC1", "inhibition": "-36%"}, {"smiles": "C[C@H]1CCC[C@@H](O)CCC/C=C/c2cc(O)cc(O)c2C(=O)O1", "inhibition": "73.6% (active)"}, {"smiles": "O=c1c2ccccc2nc(/C=C/c2ccc([N+](=O)[O-])o2)n1-c1ccc(O)cc1", "inhibition": "89.7% (active)"}, {"smiles": "COc1ccc(-n2c(/C=C/c3ccc(O)cc3)nc3ccccc3c2=O)cc1", "inhibition": "3.4%"}, {"smiles": "CC(C)N1C(=O)/C(=C/C=C/c2ccco2)C(=O)N(Cc2ccco2)C1=O", "inhibition": "22.9%"}, {"smiles": "CCCCCCn1c(=O)c(C(=O)Nc2cnccn2)c(O)c2ccccc21", "inhibition": "52.2% (active)"}, {"smiles": "O=C1NC(=O)N(Cc2ccco2)C(=O)/C1=C/C=C/c1ccco1", "inhibition": "-10.1%"}, {"smiles": "Cc1ccc(Sc2ccc(C=C3C(=O)N(C)C(=O)N(C)C3=O)o2)cc1", "inhibition": "-5.5%"}, {"smiles": "CC(=O)c1cn(Cc2ccccc2F)c2ccccc12", "inhibition": "31.5%"}, {"smiles": "O=C(c1ccc(Cl)cc1)C1CCCN(Cc2ccc3ncccc3c2)C1", "note": "(stereo not given)", "inhibition": "29.7%"}, {"smiles": "O=C1NC(=O)N(c2ccccc2)C(=O)/C1=C/C=C/c1ccco1", "inhibition": "32%"}, {"smiles": "CC(=O)c1c(C)n(C2CCCCC2)c2ccc(O)cc12", "inhibition": "90% (active)"}, {"smiles": "Nc1nonc1C(=O)N/N=C/c1ccc([N+](=O)[O-])o1", "inhibition": "31.1%"}, {"smiles": "O=C1NC(=O)N(c2ccccc2)C(=O)/C1=C\\C=C\\c1ccccc1", "inhibition": "45.9%"}, {"smiles": "CCn1nc(/C=C/c2ccccc2)nc2c(=O)n(C)c(=O)nc1-2", "inhibition": "104% (active)"}, {"smiles": "Cc1ccc(/C=C2\\C(=O)NC(=S)N(c3ccccc3F)C2=O)s1", "inhibition": "106% (active)"}, {"smiles": "C=CCn1c(O)c(C(C)=NCc2cc(OC)cc(OC)c2)c(=O)[nH]c1=O", "inhibition": "16%"}, {"smiles": "O=C1NC(=O)N(CCc2ccc(F)cc2)C(=O)/C1=C\\C=C\\c1ccccc1", "inhibition": "56% (active)"}, {"smiles": "O=Cc1cn(Cc2cccc([N+](=O)[O-])c2)c2ccccc12", "inhibition": "86.7% (active)"}, {"smiles": "C[C@]12CCC3C(CCC4=CC(O)CC[C@@]43/C=N/O)C1(O)CCC2C1=CC(=O)OC1", "note": "(stereo not given in full)", "inhibition": "97.3% (active)"}, {"smiles": "Cc1cccc(OCCn2cccc2/C=C2/C(=O)NC(=O)N(Cc3ccco3)C2=O)c1", "inhibition": "9.6%"}, {"smiles": "CN1C(=O)/C(=C/c2cccn2-c2ccc3ccccc3c2)C(=O)NC1=S", "inhibition": "5.6%"}, {"smiles": "CN1CCN(c2ncnc3ccc(Br)cc23)CC1", "inhibition": "33%"}, {"smiles": "CCCCn1c(=O)c(C(=O)Nc2cnccn2)c(O)c2ccccc21", "inhibition": "3.4%"}, {"smiles": "COc1ccc(-[n+]2c(-c3ccccc3)cc(-c3ccc(C)cc3)cc2-c2ccccc2)cc1", "inhibition": "75.4% (active)"}, {"smiles": "O=c1nc(/C=C/c2ccc(Cl)cc2Cl)cc(C(F)(F)F)[nH]1", "inhibition": "-105%"}, {"smiles": "CCC(C)NC(=O)CCC(=O)OC1O[C@H]2OC3(C)CC[C@H]4[C@H](C)CCC(C1C)C24OO3", "note": "(stereo not given in full)", "inhibition": "52.3% (active)"}, {"smiles": "O=c1c2ccccc2nc(/C=C/c2ccccc2O)n1-c1ccccc1O", "inhibition": "64.8% (active)"}, {"smiles": "Cc1cccc(-n2c(O)c(/C=C3/C(c4ccccc4)=Nc4ccccc43)c(=O)[nH]c2=O)c1", "inhibition": "32.8%"}, {"smiles": "O=C(c1ccc(C(F)(F)F)cc1)C1CCCN(Cc2ccncc2)C1", "note": "(stereo not given)", "inhibition": "30.7%"}, {"smiles": "CCOc1ccc(-c2cc(C)[n+](CCN(CC)CC)c(-c3ccc(OCC)cc3)c2)cc1", "inhibition": "51.9% (active)"}, {"smiles": "CCn1ccnc1CN1CCCC(C(=O)c2cc(Cl)ccc2OC)C1", "note": "(stereo not given)", "inhibition": "0.8%"}, {"smiles": "CCCCCn1c(=O)c(C(=O)Nc2ccccc2S(N)(=O)=O)c(O)c2ccccc21", "inhibition": "-7%"}]}]}
